Screens: PubChem, several laboratories
A selection: hits, their analogues and other compounds. The true share with any hit is near 3.1%.
TROY NFkB inh = inhibitors of TROY-dependent NF-kB signaling. Q293 LMP1-TROYcd NF-kB luciferase reporter, 4 h. inhibition, % at 10 µM. 360,000 compounds, 0.98% hits. AID 1347056;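 active = compounds whose plate-normalised and pattern-corrected inhibition of the luciferase reporter signal at the single screening dose is 50% or more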
EWS-Fli inh = blocks EWS/Fli oncoprotein-driven transcription; inhibition, % at 12.6 µM; 350,000 compounds, 0.67% hits; A673 NR0B1-luciferase reporter, viability-normalised; AID 651661;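 active = mean inhibition of at least 50% after viability correction, with every replicate also passing that limit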;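 also: firefly luciferase signal divided by Alamar Blue viability fluorescence both relative to DMSO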
LMP1 NFkB inh = Epstein-Barr LMP1 NF-kappaB reporter inhibition; LMP1-induced NF-kappaB luciferase reporter cells, luminescence; inhibition, % at 12.5 µM; 350,000 compounds, 0.69% hits; in the data active = inhibition above about 41%;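 also: 0% = neutral control wells and 100% = reference inhibitor control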
PAX8 reporter = PAX8 transcriptional activity inhibition; RMG-I TPO-luciferase reporter, SteadyGlo, 24 h; inhibition, % at 12.6 µM; 360,000 compounds, 1.2% hits;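 active = mean replicate inhibition at least 60% with every replicate also reaching 60%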;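 also: luciferase light reporting Pax8 driven TPO promoter activity; plate controls were median of neutral control wells for no effect and mitoxantrone controls for full effect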
TWEAK-Fn14 inh = blocks TWEAK-Fn14 interaction in a reporter cell assay; TWEAK-stimulated Fn14 reporter cells, luciferase luminescence, 8 h; inhibition, % at 10 µM; 360,000 compounds, 2% hits; in the data active = inhibition above about 50%
LGR2 inh = blocks bursicon-induced cAMP signaling via Drosophila LGR2 | HEK293 LGR2, CRE-luciferase, bursicon-stimulated, 4 h | inhibition, % at 9.99 µM | 380,000 compounds, 0.35% hits | AID 720647;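 active = drop in luminescence signal, shown as inhibition above about 50% in the replicate tests, limit read from the data, passing the limit was not always enough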;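 also: agonist challenge used bursicon conditioned medium at about half maximal strength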
Starred values were filed as active, the others as inactive; x = no result given.

SMILES	TROY NFkB inh	EWS-Fli inh	LMP1 NFkB inh	PAX8 reporter	TWEAK-Fn14 inh	LGR2 inh
O=C(O)CSc1nnc(-c2ccc3c(c2)OCO3)o1	4	x	1	x	1	5
COc1ccc(S(=O)(=O)Nc2ccc3c(c2)C(=O)N([C@H](C)CO)C[C@@H](C)[C@H](CN(C)Cc2ccc(Cl)c(Cl)c2)OCCCC[C@H](C)O3)cc1	x	29	x	68*	x	23
O=C(c1ccc(F)cc1)N1CC(=O)N2[C@H](CO)[C@H](c3ccc(/C=C/c4ccccc4)cc3)[C@@H]2C1	x	15	x	21	x	6
N#C/C(=C/c1ccc(CNS(=O)(=O)c2ccccc2)o1)C(=O)NCc1ccccc1	-1	-12	14	15	-13	0
COc1ccccc1NC(=O)N1C[C@@H]2[C@H](c3ccccc31)[C@@H](CO)N2C(C)=O	x	0	x	-2	x	-11
COc1ccc(C=NNC(=S)NN=Cc2ccc(OC)c(OC)c2)cc1OC	-7	-38	-4	-118	-9	-66
C[C@@H]1CN([C@@H](C)CO)C(=O)Cc2cc(N(C)C)ccc2O[C@H]1CN(C)S(=O)(=O)c1cn(C)cn1	x	5	x	5	x	-15
O=C1c2ccccc2C(=O)c2c1oc(C(F)(F)F)c2C(=O)c1ccccc1	55*	x	68*	x	74*	x
O=C(CCn1c2c(c3ccccc31)CCCC2)NNC(=O)c1ccccc1Cl	38	x	1	0	65*	8
Cc1noc(C)c1NC(=O)N(C)C[C@H]1Oc2ccc(NC(=O)CCN3CCOCC3)cc2C(=O)N([C@H](C)CO)C[C@H]1C	x	10	x	x	x	2
CO[C@H]1CN(C)C(=O)c2cc(NS(C)(=O)=O)ccc2OC[C@H](C)N(C(=O)CN(C)C)C[C@H]1C	x	-8	x	x	x	-17
CCOc1ccc(S(=O)(=O)N2CCCCC2)cc1NC(=O)Cc1ccccc1	51*	8	19	7	30	10
CCOc1ccc(C(=O)Nc2nc(C)c(C(=O)OC)s2)cc1	-53	73*	x	-62	-20	-55
CC(C)(C)c1nnc(NC(=O)CCS(=O)(=O)c2ccccc2)s1	-9	-8	14	97*	-2	5
CCNC(=O)[C@@H]1[C@@H](CO)[C@@H]2Cn3c(ccc(-c4ccccc4)c3=O)[C@H]1N2C(=O)C1CC1	x	-10	x	1	x	17
C[C@H](CO)N1C[C@H](C)[C@H](CN(C)C(=O)Nc2ccccc2)Oc2ncc(Br)cc2C1=O	x	-8	x	x	x	16
COc1cccc(-c2ccc3c(c2)O[C@H](CN(C)Cc2cncnc2)[C@H](C)CN([C@@H](C)CO)S3(=O)=O)c1	x	-18	x	x	x	2
C=CCSc1nc2ccccc2n1C(=O)/C=C/c1cc(OC)c(OC)c(OC)c1	36	67*	81*	x	57*	96*
O=C(Nc1ccc2c(c1)OCCO2)C(c1cc2ccccc2o1)N1CCN(c2ccc(C(F)(F)F)cn2)CC1 (stereo not drawn)	86*	-7	x	-100	88*	34
CCCC(=O)Nc1ccc2c(c1)C(=O)N(C)[C@@H]1CC[C@H](CC(=O)NCCN3CCCCC3)O[C@H]1CO2	x	-3	x	-12	x	-11
COc1ccc(-c2cc3nc(NCc4ccc(C)cc4C)n(C)c(=O)c3s2)cc1OC	26	30	x	7	76*	-12
C[C@H](CO)N1C[C@H](C)[C@@H](CN(C)Cc2ccc(C(=O)O)cc2)OCCCC[C@H](C)Oc2ccc(NS(=O)(=O)c3ccc(F)cc3)cc2C1=O	x	-7	x	2	x	15
C=CCOc1c(Cl)cc(C(=S)N2CCCC2)cc1OCC	4	58*	5	43	8	2
Cc1ccc2c(c1)c(C1=c3ccccc3=NC1=O)c(O)n2C	28	64*	9	7	29	12
O=C(Nc1ccc2c(c1)OCCO2)c1ccccc1F	8	x	28	x	53*	x
O=C(C[C@H]1C[C@H]2c3cc(NC(=O)C4CCC4)ccc3O[C@H]2[C@H](CO)O1)NCCN1CCCCC1	x	-10	x	-2	x	1
Cc1ccc(N/C=C/C(=O)c2ccco2)c(O)c1	-35	-49	-35	-6	95*	-55
CCCN1C[C@H](C)[C@H](OC)CN(C)C(=O)c2ccc(NC(=O)c3ccccc3F)cc2OC[C@H]1C	x	-7	x	-6	x	-11
C[C@@H]1CN([C@@H](C)CO)C(=O)c2cc(NC(=O)c3ccncc3)ccc2O[C@@H]1CN(C)S(=O)(=O)c1ccc(F)cc1	x	2	x	2	x	-5
